Potency data for 5 compounds are collected here from PubChem BioAssay (Tox21).

The structures appear in SMILES notation. Results filed as inconclusive are left out. Active and inactive are the calls of the source. Unless noted, the call rests on the fitted dose curve.

Assay [1] is described as follows: Nuclear factor erythroid 2-related factor 2/antioxidant responsive element (Nrf2/ARE) small molecule agonists: qHTS cell viability counter screen in human keratinocytes (AID 1919968; active means well fitted curve in the direction sought with a large enough effect in the repeat runs; an effect the other way counts as inactive or inconclusive; further: nearly all actives have a fitted effect of over 55% in size). The method in brief:
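Stably transfected HaCaT (KeratinoSens), 1,500/well. Test agents in DMSO were applied for 23 h, 37 C/5% CO2. CellTiter-Fluor was incubated 1 h before the fluorescence read.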

The nature of assay [2]: Nuclear factor erythroid 2-related factor 2/antioxidant responsive element (Nrf2/ARE) small molecule agonists: luciferase reporter gene qHTS assay in human keratinocytes (AID 1919969). Further: nearly all actives have a fitted effect of over 35% in size. Further: potency means the concentration at half of the fitted maximal effect.
Assay [3] deals with Gonadotropin-releasing hormone receptor (Homo sapiens) (UniProt P30968). Description: Human gonadotropin-releasing hormone receptor (GnRHR) small molecule agonists, calcium flux assay in GnRHR-HEK293 cells (AID 1920063). Further: nearly all actives have a fitted effect of over 35% in size. The method in brief: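 Stable human GnRHR HEK293 line. 18 h plating, then calcium dye for 1 h at 37 C. Agonist-mode compound addition from DMSO stocks; fluorescence monitored 3 min.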

Assay [4] has as its target KiSS-1 receptor (Homo sapiens) (UniProt Q969F8). Description: Human kisspeptin (KISS1R) small molecule agonists, calcium flux assay in KISS1R-HEK293 cells (AID 1920064; active means well fitted curve in the direction sought with a large enough effect in the repeat runs; an effect the other way counts as inactive or inconclusive). In a few lines: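 After overnight (18 h) culture at 37 C/5% CO2, human KISS1R-HEK293 cells received calcium dye for 1 h, then test compound; emission at 540 nm (excitation 480 nm) was tracked for 3 min.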

Assay [5] is described as follows: G protein-coupled receptor (GPCR) small molecule agonists, calcium flux assay: HEK293 wild type cell line counter screen (AID 1920065). The method in brief: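 Following 18 h incubation at 37 C/5% CO2, plates got calcium dye for 1 h; compounds, ATP or DMSO were then pinned in and fluorescence followed kinetically (480/540 nm).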
A short description of assay [6]: p53 small molecule agonists, cell-based qHTS assay with human liver microsomes: qHTS cell viability counter screen (AID 1963579). Further: nearly all actives have a fitted effect of over 45% in size. In a few lines:
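Viability of p53RE-bla cells is measured as CellTiter-Glo luminescence following a 16 h, 37 C incubation with compound, liver microsomes from human donors and NADPH.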

A short description of assay [7]: p53 small molecule agonists, cell-based qHTS assay with rat liver microsomes: qHTS cell viability counter screen (AID 1963580). Further: nearly all actives have a fitted effect of over 45% in size. The method in brief:
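Rat liver microsome (0.5 mg/mL final) and NADPH (0.5 mg/mL final) co-incubation with compounds for 16 h at 37 C on HCT-116 p53RE-bla cells; cytotoxicity taken from intracellular ATP luminescence.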

The target of assay [8] is 5-hydroxytryptamine receptor 2A (Homo sapiens) (UniProt P28223). Description: 5-hydroxytryptamine receptor 2A (HTR2A) small molecule antagonists, cell-based qHTS assay (AID 1963586). Further: nearly all actives have a fitted effect of over 45% in size. In a few lines: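 CHO cells stably expressing human HTR2A were plated for 18 h at 37 C, then loaded with calcium dye for 1 h. Compounds were preincubated 5 min at room temperature before DOI (4 nM solution) was added. Kinetic fluorescence was read for 3 min.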

For assay [9], the target named is Muscarinic acetylcholine receptor M1 (Homo sapiens) (UniProt P11229). The assay is described as follows: Cholinergic receptor muscarinic 1 (CHRM1) small molecule antagonists, cell-based qHTS assay (AID 1963588). Further: nearly all actives have a fitted effect of over 40% in size. Further: potency means the concentration at half of the fitted maximal effect. In a few lines: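 Compounds were tested at 15 concentrations in three independent runs. Dye-loaded CHRM1-CHO cells were exposed 5 min at room temperature before stimulation by acetylcholine added at 50nM. Intracellular calcium was read kinetically on FDSS for 3 min.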

For assay [10] the target is unchanged. Description: Cholinergic receptor muscarinic 1 (CHRM1) small molecule agonists, cell-based qHTS assay (AID 1963589). Further: nearly all actives have a fitted effect of over 35% in size. In a few lines: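 Kinetic fluorescence (1 s intervals) of calcium-sensitive dye in human M1 CHO cells after compound addition; cells pre-incubated 18 h at 37 C/5% CO2 and dye-loaded 1 h.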
Assay [11] in a line: cAMP Responsive Elements (CRE) small molecule agonists, cell-based qHTS assay (AID 1963590). In a few lines: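 Test agents in DMSO were incubated 3 h at 37 C/5% CO2 with CRE-bla HEK 293T cells seeded 18 h earlier; LiveBLAzer B/G FRET substrate was added and read after 2 h at room temperature.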
Assay [12] in a line: cAMP Responsive Elements (CRE) small molecule antagonists, cell-based qHTS assay (AID 1963591; active means well fitted inhibition curve with a large enough effect in the signal ratio in the repeat runs, not every such curve was filed as active; the % refers to the signal ratio). In a few lines: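 Reporter line CRE-bla HEK 293T in dialyzed-FBS DMEM; cells preincubated 18 h, treated 3 h with compound plus NKH477 (0.25 uM final); LiveBLAzer FRET, 2 h RT.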
Assay [13] concerns the target Beta-2 adrenergic receptor (Homo sapiens) (UniProt P07550). Description: Adrenergic beta2 receptor (ADRB2) small molecule agonists, cell-based qHTS assay (AID 1963593).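 Further: CHO cells stably overexpressing human ADRB2.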 In a few lines:
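CHO cells stably over-expressing ADRB2 were plated overnight at 37C, then dosed with compounds plus a stimulation mix containing 100uM IBMX and 25uM Ro-20-1724 for 0.5hr at room temperature. cAMP was measured by HTRF competition, 1hr.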

The target of assay [14] is D(2) dopamine receptor (Homo sapiens) (UniProt P14416). The assay is described as follows: Dopamine D2 receptor (DRD2) small molecule agonists, cell-based qHTS assay (AID 1963594). Further: nearly all actives have a fitted effect of over 35% in size. Further: potency means the concentration at half of the fitted maximal effect. In a few lines:
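cAMP accumulation in DRD2-HEK293 cells measured by HTRF after 1 h detection; compounds added 10 min before NKH477 (200nM […]) forskolin-analogue stimulation, 30 min at room temperature, with Ro20-1724 present at 0.1 mM final.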

The target is the same in assay [15]. Description: Dopamine D2 receptor (DRD2) small molecule antagonists, cell-based qHTS assay (AID 1963595; active means well fitted inhibition curve with a large enough effect in the signal ratio in the repeat runs, with a control signal flat; the % refers to the signal ratio). In a few lines:
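Human DRD2 antagonist qHTS measuring cAMP by HTRF. The cells are exposed to compound for 10 min, then to NKH477 (200 nM) and quinpirole (12 nM) for 30 min at RT, with Ro20-1724 (0.1 mM) present throughout.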

Assay [16] is described as follows: p53 small molecule agonists, cell-based qHTS assay: qHTS cell viability counter screen (AID 1963581). Further: nearly all actives have a fitted effect of over 45% in size. The method in brief: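 qHTS counter screen: 16 h compound exposure at 37 C of p53RE-bla HCT-116 cells (4,000 per well, seeded 5 h prior), cell viability by ATP luminescence.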
The target of assay [17] is 5-hydroxytryptamine receptor 2A (Homo sapiens) (UniProt P28223). Description: 5-hydroxytryptamine receptor 2A (HTR2A) small molecule agonists, cell-based qHTS assay (AID 1963587). Further: nearly all actives have a fitted effect of over 30% in size. In a few lines:
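Kinetic calcium-flux fluorescence (2 min, 1 sec intervals) after compound addition in agonist mode. HTR2A-CHO cells were cultured 18 h, then dye-loaded 1 h at 37 C.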

Assay [18] has as its target Beta-2 adrenergic receptor (Homo sapiens) (UniProt P07550). The assay is described as follows: Adrenergic beta2 receptor (ADRB2) small molecule antagonists, cell-based qHTS assay (AID 1963592). Further: series mostly up to about 92 µM; nearly all actives have a fitted effect of over 50% in size. In a few lines:
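Assay format: CHO-ADRB2 cells, 18-20hr seeding at 37C/5% CO2, then compound plus 1nM isoproterenol agonist mix for 0.5hr RT. Homogeneous time-resolved fluorescence cAMP detection after 1hr, expressed as 665/615 nm ratio.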

A short description of assay [19]: p53 small molecule agonists, cell-based qHTS assay (AID 1963582; active means well fitted activation curve with a large enough effect in the signal ratio in the repeat runs, not every such curve was filed as active; the % refers to the signal ratio). In a few lines: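 Measured: fluorescence from cleaved LiveBLAzer substrate. System: p53RE-bla cells, 16 h compound treatment at 37 C, 2 h substrate step at room temperature.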

Chain of D(2) dopamine receptor (Homo sapiens) (P14416 whole entry, looked up): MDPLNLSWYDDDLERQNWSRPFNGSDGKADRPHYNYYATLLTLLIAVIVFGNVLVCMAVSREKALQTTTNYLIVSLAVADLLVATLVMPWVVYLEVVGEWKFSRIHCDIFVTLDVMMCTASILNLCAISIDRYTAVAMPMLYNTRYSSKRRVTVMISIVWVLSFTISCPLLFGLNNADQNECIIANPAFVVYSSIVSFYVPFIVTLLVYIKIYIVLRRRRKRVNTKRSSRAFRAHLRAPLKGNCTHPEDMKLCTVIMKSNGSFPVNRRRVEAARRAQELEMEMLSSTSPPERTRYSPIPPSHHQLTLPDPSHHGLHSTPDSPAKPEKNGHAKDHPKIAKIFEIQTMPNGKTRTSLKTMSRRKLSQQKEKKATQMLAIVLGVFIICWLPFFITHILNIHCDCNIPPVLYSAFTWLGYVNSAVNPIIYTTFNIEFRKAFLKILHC
Chain of Muscarinic acetylcholine receptor M1 (Homo sapiens) (P11229 whole entry, looked up): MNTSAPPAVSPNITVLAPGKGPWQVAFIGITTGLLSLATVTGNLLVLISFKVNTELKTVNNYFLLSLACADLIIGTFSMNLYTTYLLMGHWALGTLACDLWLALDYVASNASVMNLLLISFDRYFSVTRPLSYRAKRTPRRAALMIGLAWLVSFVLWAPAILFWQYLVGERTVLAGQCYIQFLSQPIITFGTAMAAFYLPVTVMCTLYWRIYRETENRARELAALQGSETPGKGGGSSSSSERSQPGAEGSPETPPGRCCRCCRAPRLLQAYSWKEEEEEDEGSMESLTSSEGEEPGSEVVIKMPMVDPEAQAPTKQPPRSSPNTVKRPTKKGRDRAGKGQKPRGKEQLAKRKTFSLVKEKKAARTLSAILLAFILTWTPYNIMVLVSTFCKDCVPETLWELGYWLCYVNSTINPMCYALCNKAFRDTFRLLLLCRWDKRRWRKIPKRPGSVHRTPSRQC
Chain of Beta-2 adrenergic receptor (Homo sapiens) (P07550 whole entry, looked up): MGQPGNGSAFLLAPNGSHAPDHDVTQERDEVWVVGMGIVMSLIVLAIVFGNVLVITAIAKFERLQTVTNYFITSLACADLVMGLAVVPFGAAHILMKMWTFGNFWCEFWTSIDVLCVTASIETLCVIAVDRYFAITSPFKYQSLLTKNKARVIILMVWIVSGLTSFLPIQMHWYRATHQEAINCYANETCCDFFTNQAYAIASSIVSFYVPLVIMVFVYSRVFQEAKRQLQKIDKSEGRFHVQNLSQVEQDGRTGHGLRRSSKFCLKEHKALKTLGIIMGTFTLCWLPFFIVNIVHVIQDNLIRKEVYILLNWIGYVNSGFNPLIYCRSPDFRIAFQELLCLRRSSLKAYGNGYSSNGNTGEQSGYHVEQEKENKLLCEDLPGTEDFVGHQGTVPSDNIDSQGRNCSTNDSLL
Chain of Gonadotropin-releasing hormone receptor (Homo sapiens) (P30968 whole entry, looked up): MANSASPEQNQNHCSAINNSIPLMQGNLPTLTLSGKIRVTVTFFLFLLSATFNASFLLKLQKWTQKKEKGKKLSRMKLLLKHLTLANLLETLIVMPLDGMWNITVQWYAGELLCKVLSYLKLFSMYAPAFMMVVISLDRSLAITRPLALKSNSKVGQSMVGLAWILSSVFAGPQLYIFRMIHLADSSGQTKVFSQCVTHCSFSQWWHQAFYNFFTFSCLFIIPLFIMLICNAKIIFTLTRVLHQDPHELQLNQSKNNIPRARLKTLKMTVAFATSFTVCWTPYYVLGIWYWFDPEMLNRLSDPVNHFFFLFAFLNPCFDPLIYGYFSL
Chain of 5-hydroxytryptamine receptor 2A (Homo sapiens) (P28223 whole entry, looked up): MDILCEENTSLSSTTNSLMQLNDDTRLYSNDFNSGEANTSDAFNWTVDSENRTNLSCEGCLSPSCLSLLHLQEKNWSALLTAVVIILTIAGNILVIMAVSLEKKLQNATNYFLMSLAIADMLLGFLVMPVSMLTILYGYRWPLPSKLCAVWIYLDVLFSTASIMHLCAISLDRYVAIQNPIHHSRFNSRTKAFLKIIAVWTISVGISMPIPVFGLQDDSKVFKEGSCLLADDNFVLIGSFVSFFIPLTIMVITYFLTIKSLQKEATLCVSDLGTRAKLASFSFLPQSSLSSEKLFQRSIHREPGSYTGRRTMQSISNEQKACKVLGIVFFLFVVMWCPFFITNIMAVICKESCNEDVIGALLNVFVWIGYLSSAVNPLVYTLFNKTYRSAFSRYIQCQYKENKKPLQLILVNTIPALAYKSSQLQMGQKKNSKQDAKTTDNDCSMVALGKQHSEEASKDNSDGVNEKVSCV
Chain of KiSS-1 receptor (Homo sapiens) (Q969F8 whole entry, looked up): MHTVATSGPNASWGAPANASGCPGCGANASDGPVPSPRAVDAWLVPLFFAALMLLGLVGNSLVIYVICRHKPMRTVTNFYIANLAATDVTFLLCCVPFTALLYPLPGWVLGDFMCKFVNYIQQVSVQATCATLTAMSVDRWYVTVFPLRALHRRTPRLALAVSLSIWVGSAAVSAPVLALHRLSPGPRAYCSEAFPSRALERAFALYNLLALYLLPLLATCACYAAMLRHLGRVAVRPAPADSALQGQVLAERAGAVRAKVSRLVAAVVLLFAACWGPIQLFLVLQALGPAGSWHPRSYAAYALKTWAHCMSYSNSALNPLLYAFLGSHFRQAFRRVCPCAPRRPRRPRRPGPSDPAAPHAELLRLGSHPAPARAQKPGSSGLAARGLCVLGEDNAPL

Regarding `CCC1CCC(=O)O1` (configuration not stated), the Potency entry in assay [1], in [2], in assay [3], in assay [4], in [5] and in assay [6] was “inactive” each time. Also, the Potency entry in assay [7], in assay [8], in assay [9], in assay [10], in [11] and in assay [12] was “inactive” in each case. Moreover, the Potency entry in [13], in [14] and in assay [15] was “inactive” each time.
Regarding `CCCCc1ccccc1`, the Potency entry in assay [1], in assay [2], in assay [3], in [4], in assay [5] and in assay [7] was “inactive” throughout. Also, the Potency entry in [16], in assay [8], in assay [17], in assay [9], in [10] and in assay [11] was “inactive” in each case. The Potency result in assay [12], in assay [18], in assay [13], in assay [14] and in assay [15] was “inactive” each time.
Consider `Cc1nc(N(C)C)nc(OC(=O)N(C)C)c1C`, for which the Potency entry in [1], in assay [2], in assay [3], in assay [4], in assay [5] and in [6] was “inactive” throughout. The Potency result in assay [16], in assay [8], in assay [17], in [9], in assay [10] and in assay [11] was “inactive” in each case. Further, the Potency entry in assay [12], in [18], in assay [13] and in assay [15] was “inactive” throughout.
Consider `CCOP(=S)(S)OCC`, for which the Potency result in assay [1], in assay [3], in [4], in assay [5], in assay [7] and in assay [16] was “inactive” in each case. The Potency entry in assay [19], in assay [8], in [17], in [9], in assay [11] and in [12] was “inactive” in each case. Moreover, the Potency result in assay [18], in assay [13], in assay [14] and in [15] was “inactive” in each case. Also, the Potency in assay [2] is 64.4 µM (active).
Turning to `CC(C)N(CCC(C(N)=O)(c1ccccc1)c1ccccn1)C(C)C` (configuration not stated), the Potency result in assay [1], in assay [2], in assay [3], in assay [4], in assay [5] and in [6] was “inactive” in each case. The Potency entry in [7], in assay [8], in assay [17], in assay [10], in [11] and in assay [12] was “inactive” throughout. Further, the Potency result in assay [18], in assay [13] and in [15] was “inactive” throughout. Moreover, the Potency was 2.05 µM (active) in assay [9] and 11.4 µM (active) in assay [14].
